Test results published in publication PMC9838217, “Structure of SALL4 zinc finger domain reveals link between AT-rich DNA binding and Okihiro syndrome”.
Numbering of substitutions follows the chain as printed.

What was measured:
Assay in all cases: HT-SELEX; high values mean tight binding
Settings in all cases: protein: recombinant; vector His6-GST; dsDNA, one strand shown
[1] = target: T1, SALL4 ZFC4 R900W (HT-SELEX) (Mus musculus, UniProt Q8BX22 870-940, R900W)
T1 sequence: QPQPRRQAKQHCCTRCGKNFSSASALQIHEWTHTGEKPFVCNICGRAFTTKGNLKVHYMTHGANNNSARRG
Summary of the method: (§1)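 For each canonical k-mer, binding signal is the read fraction as fold change versus the initial random library. Data came from up to 6 triplicate cycles in which purified recombinant mouse SALL4 zinc finger cluster 4 (residues 870–940, 1 µg) was incubated 10 min at room temperature with library DNA (1.5 µg first cycle, 200 ng later) in 100 µl of 10 mM Tris–HCl pH 7.5, 50 mM NaCl, poly(dI-dC), DTT, followed by Ni2+ bead capture, PCR amplification, MiSeq sequencing and a 6-mer scan.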

[2] = target: T2, SALL4 ZFC4 G921D (HT-SELEX) (Mus musculus, UniProt Q8BX22 870-940, G921D)
T2 sequence: T1 sequence with W31R, G52D
Summary of the method: as §1

[3] = target: T3, SALL4 ZFC4 WT (HT-SELEX) (Mus musculus, UniProt Q8BX22 870-940)
T3 sequence: T1 sequence with W31R
Summary of the method: as §1

Row | Sequence | binding signal [1] [fold-change vs cycle 0] | binding signal [2] [fold-change vs cycle 0] | binding signal [3] [fold-change vs cycle 0]
1 | CCGGTC | 0.202 ± 0.0231 | 0.315 ± 0.0731 | –
2 | GGGCAA | 0.299 ± 0.00241 | 0.434 ± 0.0775 | –
3 | CGGCAG | 0.106 ± 0.00823 | 0.214 ± 0.0627 | –
4 | TGCGCA | 0.136 ± 0.00666 | 0.263 ± 0.0848 | –
5 | CCGCCG | 0.0347 ± 0.00309 | 0.117 ± 0.0571 | –
6 | CCTGGC | 0.162 ± 0.00687 | 0.281 ± 0.075 | –
7 | CGCGAG | 0.135 ± 0.0168 | 0.231 ± 0.0693 | –
8 | GGCACA | 0.256 ± 0.0249 | 0.414 ± 0.0716 | –
9 | GCTCCC | 0.239 ± 0.0043 | 0.357 ± 0.0785 | –
10 | TCCGCA | 0.269 ± 0.0199 | 0.408 ± 0.0556 | –
11 | CAGCGA | 0.275 ± 0.0083 | 0.404 ± 0.0764 | –
12 | CGCCAG | 0.103 ± 0.00325 | 0.214 ± 0.0676 | –
13 | ATGGGC | 0.3096 ± 0.00283 | 0.446 ± 0.0581 | –
14 | ATGCAA | – | 1.18 ± 0.0528 | 1.2 ± 0.113
15 | CGCCTC | 0.152 ± 0.0261 | 0.277 ± 0.0696 | –
16 | GCCGCC | 0.0335 ± 0.00625 | 0.107 ± 0.0564 | –
17 | AGCACG | 0.337 ± 0.0173 | 0.468 ± 0.0696 | –
18 | CCCCGA | 0.246 ± 0.0185 | 0.358 ± 0.0831 | –
19 | ATAGCA | – | 1.23 ± 0.0807 | 1.2 ± 0.0655
20 | AGCCCG | 0.14 ± 0.0115 | 0.253 ± 0.0774 | –
21 | ACTGCC | 0.333 ± 0.0151 | 0.469 ± 0.0726 | –
22 | CAGATA | – | 1.29 ± 0.0843 | 1.33 ± 0.0697
23 | CCAGGC | 0.174 ± 0.0159 | 0.302 ± 0.0679 | –
24 | AGAGGC | 0.355 ± 0.0197 | 0.484 ± 0.0611 | –

Row | Sequence | binding signal [1] [fold-change vs cycle 0] | binding signal [2] [fold-change vs cycle 0] | binding signal [3] [fold-change vs cycle 0]
25 | GAGAGA | – | 1.06 ± 0.0177 | 0.898 ± 0.0151
26 | ACGGCG | 0.0768 ± 0.0155 | 0.177 ± 0.0582 | –
27 | GCCCGC | 0.0368 ± 0.00404 | 0.115 ± 0.0587 | –
28 | CGACAC | 0.316 ± 0.0105 | 0.48 ± 0.0742 | –
29 | ACTCCA | – | 1.03 ± 0.0296 | 0.896 ± 0.0264
30 | CACGCC | 0.137 ± 0.0218 | 0.251 ± 0.0597 | –
31 | AGAATA | 2.17 ± 0.0929 | 1.84 ± 0.188 | –
32 | CGCCTA | 0.26 ± 0.0104 | 0.413 ± 0.0625 | –
33 | GGCTGA | 0.349 ± 0.0304 | 0.483 ± 0.072 | –
34 | ACAAAC | – | 1.23 ± 0.0372 | 1.07 ± 0.057
35 | ATCCTG | – | 1.02 ± 0.0414 | 0.879 ± 0.0324
36 | CATCGC | 0.317 ± 0.0166 | 0.45 ± 0.0668 | –
37 | ACGAAA | – | 1.11 ± 0.0388 | 1.04 ± 0.0604
38 | ACGCGA | 0.245 ± 0.0174 | 0.365 ± 0.0478 | –
39 | GCCAGA | 0.289 ± 0.0233 | 0.414 ± 0.0657 | –
40 | CGGCCG | 0.0289 ± 0.00511 | 0.105 ± 0.0554 | –
41 | AGCCCA | 0.323 ± 0.00919 | 0.465 ± 0.0703 | –
42 | GCTGCA | 0.256 ± 0.0235 | 0.379 ± 0.0774 | –
43 | CGGGGC | 0.0617 ± 0.00701 | 0.163 ± 0.0639 | –
44 | CTCTTA | 1.6 ± 0.108 | 1.46 ± 0.111 | –
45 | AGGGCG | 0.146 ± 0.011 | 0.26 ± 0.0708 | –
46 | CCGGGC | 0.0594 ± 0.00905 | 0.152 ± 0.0608 | –
47 | GGGGCA | 0.178 ± 0.00946 | 0.291 ± 0.0681 | –
48 | CGATCG | 0.329 ± 0.0324 | 0.53 ± 0.115 | –

Row | Sequence | binding signal [1] [fold-change vs cycle 0] | binding signal [2] [fold-change vs cycle 0] | binding signal [3] [fold-change vs cycle 0]
49 | CGGCGC | 0.0207 ± 0.00259 | 0.0907 ± 0.0497 | –
50 | GAGCCC | 0.184 ± 0.0121 | 0.331 ± 0.0823 | –
51 | CCCACC | 0.282 ± 0.00918 | 0.397 ± 0.0572 | –
52 | ACGACG | 0.31 ± 0.0104 | 0.425 ± 0.0391 | –
53 | CGACGA | 0.288 ± 0.00345 | 0.415 ± 0.0734 | –
54 | CCGCGC | 0.0273 ± 0.00598 | 0.0941 ± 0.0469 | –
55 | CGGCCC | 0.0477 ± 0.00335 | 0.134 ± 0.0582 | –
56 | GGCGCC | 0.0274 ± 0.00854 | 0.102 ± 0.0477 | –
57 | ACGCCA | 0.244 ± 0.0178 | 0.368 ± 0.0567 | –
58 | CGCCCA | 0.107 ± 0.00392 | 0.227 ± 0.0707 | –
59 | CCGCAA | 0.234 ± 0.0164 | 0.347 ± 0.0535 | –
60 | GGCCGA | 0.0868 ± 0.00648 | 0.196 ± 0.0603 | –
61 | GTCGGA | 0.35 ± 0.00494 | 0.501 ± 0.0597 | –
62 | ATGCCC | 0.331 ± 0.00967 | 0.475 ± 0.0568 | –
63 | ATCGCG | 0.221 ± 0.00468 | 0.363 ± 0.0564 | –
64 | ACGCGC | 0.0585 ± 0.00894 | 0.159 ± 0.07 | –
65 | GAGGGC | 0.201 ± 0.0133 | 0.323 ± 0.085 | –
66 | CTGGCA | 0.281 ± 0.0156 | 0.413 ± 0.0619 | –
67 | CGGCCA | 0.0795 ± 0.00952 | 0.19 ± 0.0619 | –
68 | GTGCAC | 0.313 ± 0.0179 | 0.456 ± 0.0786 | –
69 | GGGCCA | 0.129 ± 0.0234 | 0.254 ± 0.0851 | –
70 | CCCGAG | 0.2602 ± 0.00145 | 0.386 ± 0.0692 | –
71 | GCACGC | 0.0991 ± 0.0124 | 0.21 ± 0.063 | –
72 | CTGCAC | 0.345 ± 0.044 | 0.47 ± 0.0692 | –

Row | Sequence | binding signal [1] [fold-change vs cycle 0] | binding signal [2] [fold-change vs cycle 0] | binding signal [3] [fold-change vs cycle 0]
73 | AACGCG | 0.226 ± 0.0175 | 0.329 ± 0.0589 | –
74 | CGCGTC | 0.112 ± 0.0164 | 0.207 ± 0.0615 | –
75 | ACCCGC | 0.145 ± 0.00827 | 0.259 ± 0.0632 | –
76 | CGCAGC | 0.0883 ± 0.014 | 0.191 ± 0.0678 | –
77 | CGAGCG | 0.115 ± 0.0072 | 0.24 ± 0.0639 | –
78 | CCACCC | 0.298 ± 0.0277 | 0.395 ± 0.0676 | –
79 | ACGGCT | 0.272 ± 0.0156 | 0.399 ± 0.0636 | –
80 | TCGTAA | 1.29 ± 0.0564 | 1.25 ± 0.113 | –
81 | AACCGC | 0.258 ± 0.0187 | 0.396 ± 0.0835 | –
82 | GGCGAA | 0.216 ± 0.00992 | 0.36 ± 0.0782 | –
83 | GCGAAC | 0.281 ± 0.0107 | 0.417 ± 0.0584 | –
84 | GCCGAA | 0.189 ± 0.0081 | 0.319 ± 0.0704 | –
85 | CGCGCA | 0.0534 ± 0.00681 | 0.139 ± 0.0597 | –
86 | ACTGGC | 0.318 ± 0.0103 | 0.448 ± 0.0505 | –
87 | GGAATA | 1.41 ± 0.0506 | 1.35 ± 0.0751 | –
88 | CGCTGC | 0.0919 ± 0.0151 | 0.201 ± 0.0834 | –
89 | AGCCAG | 0.361 ± 0.0134 | 0.485 ± 0.0483 | –
90 | CTTGGC | 0.308 ± 0.0227 | 0.45 ± 0.0809 | –
91 | GGCCAA | 0.221 ± 0.00964 | 0.358 ± 0.0813 | –
92 | GATCGC | 0.301 ± 0.0313 | 0.461 ± 0.0896 | –
93 | GCCAAC | 0.279 ± 0.0168 | 0.415 ± 0.0905 | –
94 | CGCTCC | 0.165 ± 0.00419 | 0.29 ± 0.0821 | –
95 | CCGTGC | 0.143 ± 0.00796 | 0.251 ± 0.0641 | –
96 | CCGGCC | 0.0476 ± 0.00257 | 0.135 ± 0.0646 | –

Row | Sequence | binding signal [1] [fold-change vs cycle 0] | binding signal [2] [fold-change vs cycle 0] | binding signal [3] [fold-change vs cycle 0]
97 | ACGCAC | 0.27 ± 0.0299 | 0.404 ± 0.0719 | –
98 | GCGTGA | 0.325 ± 0.00871 | 0.455 ± 0.056 | –
99 | GATGCC | 0.3346 ± 0.00318 | 0.49 ± 0.0663 | –
100 | CGGGGA | 0.231 ± 0.0209 | 0.347 ± 0.093 | –
101 | CGTGGC | 0.125 ± 0.0124 | 0.24 ± 0.0653 | –
102 | CCGTCC | 0.206 ± 0.0173 | 0.337 ± 0.0624 | –
103 | TGGCCA | 0.236 ± 0.00832 | 0.386 ± 0.0718 | –
104 | GGCGTA | 0.242 ± 0.0221 | 0.377 ± 0.0541 | –
105 | GCCAGC | 0.102 ± 0.00774 | 0.211 ± 0.0594 | –
106 | GCGCAC | 0.0689 ± 0.0069 | 0.167 ± 0.0842 | –
107 | ACGGGC | 0.131 ± 0.00526 | 0.241 ± 0.0805 | –
108 | CGCCCC | 0.0728 ± 0.00775 | 0.173 ± 0.0648 | –
109 | GGGCGA | 0.127 ± 0.00943 | 0.251 ± 0.0728 | –
110 | CCGACC | 0.172 ± 0.00253 | 0.309 ± 0.075 | –
111 | CCTGCC | 0.172 ± 0.00852 | 0.294 ± 0.0738 | –
112 | CCAGCG | 0.131 ± 0.0133 | 0.245 ± 0.0689 | –
113 | CCGGCG | 0.0367 ± 0.00313 | 0.128 ± 0.0641 | –
114 | ACGGCC | 0.0993 ± 0.00797 | 0.206 ± 0.0649 | –
115 | ACCATA | 1.42 ± 0.0261 | 1.36 ± 0.0475 | –
116 | CAGCCA | 0.309 ± 0.0234 | 0.442 ± 0.0984 | –
117 | GCGCCC | 0.0344 ± 0.0044 | 0.116 ± 0.0623 | –
118 | ATCCGC | 0.279 ± 0.016 | 0.426 ± 0.0842 | –
119 | ACCGCC | 0.117 ± 0.0115 | 0.235 ± 0.0718 | –
120 | CCGGGA | 0.237 ± 0.0178 | 0.341 ± 0.0693 | –
